Data from PubChem BioAssay (NCI).
“And” between values parts separate entries of the source, which are not always exact repeats. Equal values may be shown once. The panel holds about 83,000 compounds, 20% with a hit somewhere; the sample as a whole holds those more often.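 Percent growth is the endpoint: 0 to 100 indicates growth inhibition (40 means 60% inhibition), 0 means no net growth, and negative values indicate cell death.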 The source made the active and inactive calls. How the source made its calls: active means growth percent below 10; inactive means the rest.

What was measured:
Assay in all cases: NCI-60 one-dose screen, 48 h (100 = growth as untreated, 0 = no growth, -100 = all killed)
Details in all cases: 10 µM unless noted
[1] = system: T-47D breast
[2] = system: BT-549 breast
[3] = system: MDA-MB-435 melanoma
[4] = system: SW-620 colon
[5] = system: MCF7 breast
[6] = system: HCT-116 colon
[7] = system: HCC-2998 colon
[8] = system: KM12 colon

Row | Compound | growth [1] | growth [2] | growth [3] | growth [4] | growth [5] | growth [6] | growth [7] | growth [8]
1 | O=C(Nc1ccccc1C(=O)N/N=C(\c1ccccc1)c1ccccn1)c1ccccc1 | 13.3% (inactive) | 31.3% (inactive) | 27.7% (inactive) | 29.2% (inactive) | 9.02% (active) | 20.7% (inactive) | 29.7% (inactive) | 21.6% (inactive)
2 | Cc1n(Cc2ccc3ccccc3c2)c(Cl)c(Cl)[n+]1Cc1ccc2ccccc2c1 | 10.3% (inactive) | 26.8% (inactive) | -2.29% (active) | 40.5% (inactive) | 21.4% (inactive) | 18.2% (inactive) | 17.3% (inactive) | 0.454% (active)
3 | CCOC(=O)c1nc2c3ccccc3cnn2c1C(=O)c1ccc(OC)cc1 | 85.9% (inactive) | 98.2% (inactive) | 107% (inactive) | 99.2% (inactive) | 80.8% (inactive) | 92% (inactive) | 99.2% (inactive) | 102% (inactive)
4 | OCCN1CCN(c2cc(-c3cccc(OC(F)(F)F)c3)nc3ccc(N4CCCC4)cc23)CC1 | 32.2% (inactive) | 80.5% (inactive) | 29.7% (inactive) | 2.96% (active) | 17.5% (inactive) | 15.6% (inactive) | 22.9% (inactive) | 23.4% (inactive)
5 | CCN1C(=S)N(CC)C2C1NC(=S)N2/N=C/C=C/c1ccccc1 (configuration not stated) | 36.9% (inactive) | 47.5% (inactive) | -39% (active) | 28% (inactive) | 17.8% (inactive) | 22.8% (inactive) | 56.7% (inactive) | 22% (inactive)
6 | Cc1ccc2c(c1)C(C)Cc1c(ncnc1-n1cnc3cc(C)ccc31)N2C (configuration not stated) | 55.9% (inactive) | -0.751% (active) | 4.21% (active) | 22.7% (inactive) | 12.6% (inactive) | 11.2% (inactive) | 21.7% (inactive) | 16.5% (inactive)
7 | CCN(CC)CCCN1C(=O)c2c(c(C)c3c(oc4cc(OC)ccc43)c2C)C1=O | 112% (inactive) | 98.8% (inactive) | 103% (inactive) | 87.3% (inactive) | -14.7% (active) | 74.3% (inactive) | 98.1% (inactive) | 96.9% (inactive)
8 | CCN1C(=O)/C(=c2\sc3n(c2=O)C2C(NN=3)N(CC)C(=O)N2CC)c2ccccc21 (configuration not stated) | 39.5% (inactive) | 17.8% (inactive) | -32.6% (active) | 29.7% (inactive) | 26% (inactive) | 9.36% (active) | 30% (inactive) | 13.7% (inactive)
9 | CONC1=Nc2cc(NC(N)=NCc3ccccc3)c(N(C)C3CCCCC3)cc2OC1 | 63.7% (inactive) | 92% (inactive) | 73% (inactive) | 75% (inactive) | 36.1% (inactive) | 45.8% (inactive) | 22.1% (inactive) | 61.5% (inactive)
10 | CCCCCCCCCCCCCCCCCCn1cc(COc2ccc(C=O)cc2)nn1 | 88.6% (inactive) | 100% (inactive) | 109% (inactive) | 104% (inactive) | 92.8% (inactive) | 76.8% (inactive) | 99.8% (inactive) | 86.3% (inactive)
11 | CCC(=O)Oc1cc(Cl)c(Cl)cc1Cl | 101% (inactive) | 102% (inactive) | 107% (inactive) | 107% (inactive) | 93% (inactive) | 94.3% (inactive) | 94.8% (inactive) | 107% (inactive)
12 | CCCCCO/N=C\c1c2c(O)c3c(O)c(C)c4c(c3c1O)C(=O)C(C)(O/C=C\C(OC)C(C)C(OC(C)=O)C(C)C(O)C(C)C(O)C(C)/C=C\C=C(\C)C(=O)N2)O4 (configuration not stated) | 26.8% (inactive) | 33.1% (inactive) | 15.8% (inactive) | 18.3% (inactive) | 17% (inactive) | 9.51% (active) | 6.51% (active) | 17.3% (inactive)
13 | N#C/C(=N\Nc1ccc(Cl)cc1)C(=O)Nc1cc(-c2ccccc2)nn1-c1ccccc1 | 14.7% (inactive) | 11.4% (inactive) | 28.6% (inactive) | 21.4% (inactive) | 16.9% (inactive) | 8.26% (active) | 39.4% (inactive) | 32.4% (inactive)
14 | CCCCCCNC(=O)Oc1ccc(/C(=C(/CC)Cc2ccccc2)c2ccc(OCCCN(C)C)cc2)cc1 | 54.4% (inactive) | 82.8% (inactive) | 87.8% (inactive) | 59.6% (inactive) | 22.9% (inactive) | 39.8% (inactive) | 24.1% (inactive) | 82.4% (inactive)
15 | COc1ccc2c(c1)c(C(=O)c1nc(-c3cn(C)c4ccccc34)no1)cn2C | 77.5% (inactive) | 98% (inactive) | 76.7% (inactive) | 87% (inactive) | 24% (inactive) | 99.5% (inactive) | 95.3% (inactive) | 81% (inactive)
16 | COc1cc2nc3cc([N+](=O)[O-])ccc3c(NCCNCC(C)(C)O)c2cc1OC | -3.16% (active) | -75.6% (active) | -86.8% (active) | -15.2% (active) | -14.1% (active) | -20.9% (active) | -53.3% (active) | -7.24% (active)
17 | CN1CCN(C(=O)OCc2nc3c(N4CCOCC4)nc(Cl)nc3n2C)CC1 | -29.3% (active) | -84.2% (active) | -55.4% (active) | -84.9% (active) | -45.9% (active) | -88.5% (active) | -9.16% (active) | 15.5% (inactive)
18 | COc1ccc2c(c1)CCNC21C(=O)Nc2c(Br)cc(Br)cc21 (configuration not stated) | 90.3% (inactive) | 103% (inactive) | 101% (inactive) | 97.4% (inactive) | 101% (inactive) | 103% (inactive) | 105% (inactive) | 104% (inactive)
19 | COc1ccc(/C=N\Nc2nc(SCC(C)C)nc(-c3ccc(OC)cc3)c2C#N)cc1 | 16.2% (inactive) | 110% (inactive) | 68.5% (inactive) | 51% (inactive) | 59.3% (inactive) | 2.29% (active) | 64.2% (inactive) | 62.6% (inactive)
20 | CC(=NCc1ccccc1)c1ccc(O)cc1O | 92.2% (inactive) | 91.9% (inactive) | 114% (inactive) | 109% (inactive) | 97.8% (inactive) | 104% (inactive) | 92.5% (inactive) | 104% (inactive)
21 | CCCCn1c(C(=O)c2c[nH]c3ccccc23)n[nH]c1=S | 77.5% (inactive) | 114% (inactive) | 98.7% (inactive) | 101% (inactive) | 73.2% (inactive) | 92.4% (inactive) | 101% (inactive) | 92.2% (inactive)
22 | CON1CCC[C@]2(C)[C@H]3CC[C@@H]4[C@H]5[C@@H](O)C(C)(C)CC[C@]5(CO)CC[C@@]4(C)[C@]3(C)CC[C@H]2C1(C)C | 79.8% (inactive) | 115% (inactive) | 94.5% (inactive) | 98.4% (inactive) | 98.5% (inactive) | 88.6% (inactive) | 103% (inactive) | 105% (inactive)
23 | COc1cc(-c2nc3occn3c2-c2ccnc(NCCCNS(=O)(=O)c3ccc(O)cc3)n2)ccc1F | 84.8% (inactive) | 116% (inactive) | 47.7% (inactive) | 115% (inactive) | 92.1% (inactive) | 86.1% (inactive) | 112% (inactive) | 99.8% (inactive)
24 | CCOC(=O)c1c(-c2ccc(OC)cc2)c(C#N)c2c(C#N)c(N)nn2c1N | 12% (inactive) | 37% (inactive) | -38.2% (active) | 26.9% (inactive) | 13.2% (inactive) | 16% (inactive) | 62.9% (inactive) | 23.6% (inactive)
25 | CCCCC(NC(=O)CN1C(=O)/C(=C/C(C)=C/c2ccccc2)SC1=S)C(=O)O (configuration not stated) | 105% (inactive) | 112% (inactive) | 104% (inactive) | 94.6% (inactive) | 93.3% (inactive) | 98.5% (inactive) | 110% (inactive) | 102% (inactive)
26 | COc1ccc(C(=O)c2ccc(OC)c(OC)c2OC)cc1 | 44.5% (inactive) and 36.2% (inactive) | 71.9% (inactive) and 50% (inactive) | -14.6% (active) and -29.5% (active) | 15.6% (inactive) and 11.8% (inactive) | 25.4% (inactive) and 16.5% (inactive) | 30.5% (inactive) and 26.3% (inactive) | 57.3% (inactive) and 45.6% (inactive) | 29.5% (inactive) and 24.7% (inactive)
27 | COC(=O)/C=C1/SC(=Nc2ccc([N+](=O)[O-])cc2)N(CCc2c[nH]c3ccccc23)C1=O | 46.5% (inactive) | 60.8% (inactive) | 55.5% (inactive) | 47.3% (inactive) | 20.1% (inactive) | 21.8% (inactive) | 78.3% (inactive) | 66.4% (inactive)
28 | Nc1ccc(-c2nc3ccc4[nH]ncc4c3c3c2CCCC3)cc1F | 14.6% (inactive) | 10% (inactive) | 14.2% (inactive) | 18.7% (inactive) | 29.2% (inactive) | 11.1% (inactive) | 44.3% (inactive) | 12.3% (inactive)
29 | CN1Cn2c(ccc2C(F)(F)F)C(=O)CS1(=O)=O | 115% (inactive) | 105% (inactive) | 103% (inactive) | 104% (inactive) | 98.4% (inactive) | 94.9% (inactive) | 104% (inactive) | 110% (inactive)
